Screening results: PubChem, Broad Institute
A selection: hits, their analogues and other compounds. The true share with any hit is near 3.1%.
ERAP1 HTS inh: inhibitors of human ERAP1 aminopeptidase; Q9NZ08; recombinant ERAP1, Leu-AMC fluorescence, 60 min; inhibition, % at 10.7 µM; hit rate 0.15% among 340,000; AID 652197;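 active = mean replicate inhibition of at least 30%, or all replicates individually reaching that 30% level; inactive = mean below 30% and not every replicate reaching it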
Target sequence (Q9NZ08 whole entry, looked up): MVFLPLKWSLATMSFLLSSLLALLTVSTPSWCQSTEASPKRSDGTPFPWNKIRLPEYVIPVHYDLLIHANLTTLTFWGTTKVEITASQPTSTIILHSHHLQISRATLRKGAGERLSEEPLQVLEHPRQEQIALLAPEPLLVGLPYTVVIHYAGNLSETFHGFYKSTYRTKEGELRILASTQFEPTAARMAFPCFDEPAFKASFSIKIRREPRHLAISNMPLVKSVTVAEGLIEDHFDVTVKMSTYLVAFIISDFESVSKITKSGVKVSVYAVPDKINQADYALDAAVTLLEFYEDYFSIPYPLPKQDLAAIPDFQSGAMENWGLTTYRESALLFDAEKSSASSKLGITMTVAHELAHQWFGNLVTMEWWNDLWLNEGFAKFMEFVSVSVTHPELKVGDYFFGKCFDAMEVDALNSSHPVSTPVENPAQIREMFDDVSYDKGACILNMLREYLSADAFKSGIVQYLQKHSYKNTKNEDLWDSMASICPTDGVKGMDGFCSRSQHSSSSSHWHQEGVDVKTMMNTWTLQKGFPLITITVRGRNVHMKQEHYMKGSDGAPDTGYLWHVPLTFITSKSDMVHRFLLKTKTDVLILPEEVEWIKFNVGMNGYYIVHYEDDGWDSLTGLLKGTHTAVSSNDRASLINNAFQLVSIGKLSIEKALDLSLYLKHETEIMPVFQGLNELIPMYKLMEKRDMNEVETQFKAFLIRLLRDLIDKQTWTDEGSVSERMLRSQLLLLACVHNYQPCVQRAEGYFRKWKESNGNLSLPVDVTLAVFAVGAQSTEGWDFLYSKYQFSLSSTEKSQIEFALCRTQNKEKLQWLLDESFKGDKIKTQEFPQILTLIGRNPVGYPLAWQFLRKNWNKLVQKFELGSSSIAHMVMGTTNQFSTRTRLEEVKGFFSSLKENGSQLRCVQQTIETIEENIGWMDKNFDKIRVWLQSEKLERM
SIRT5 inh: inhibitors of human sirtuin-5 desuccinylase | Q9NXA8 | Purified SirT5, succinyl-peptide AMC, trypsin-coupled fluorescence | inhibition, % at 15 µM | hit rate 1.1% among 330,000 | AID 652115; in the data active = inhibition above about 15%
FGF22 binding: binders of recombinant human FGF22 by thermal shift | SYPRO orange fluorescence; percent of sucrose octasulfate shift, DMSO zero | activity (Tm shift, normalised), % at 9.99 µM | Q9HCT0 | hit rate 1.5% among 340,000;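 active = mean Tm shift, scaled 0 neutral to 100 positive control, at about 1.3% or above, every replicate too, limit read from the data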
CASP6 VEID inh: caspase-6 (human) enzyme inhibition | hit rate 0.53% among 350,000 | P55212 | inhibition, % at 12.5 µM | purified caspase-6, Z-VEID-R110 cleavage fluorescence;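 active = mean inhibition across replicates at least about 35%, with every replicate also reaching that limit, limit read from the data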
Each line names hits and unclear results; the compound was inactive in the other large screens; ! = not confirmed by another sample.

CC1(C)CC(Cc2ccc(Cl)nc2)N(C(=O)OC(C)(C)C)C1 (stereo not given)	FGF22 binding 44 (no result: SIRT5 inh)
CC1(C)N([O-])c2cc([N+](=O)[O-])ccc2[N+]1=O	CASP6 VEID inh 38
N/C(=N\OC(=O)c1cc(-c2ccccc2)nc2ccccc12)c1ccccn1	FGF22 binding 43
C[C@@H]1CCCCO[C@@H](CN(C)C(=O)Nc2ccc3c(c2)OCO3)[C@@H](C)CN([C@H](C)CO)C(=O)c2cc(NS(=O)(=O)c3cccs3)ccc2O1	none
CCCC(=O)Nc1ccc2c(c1)C(=O)N(C)[C@H]1CC[C@@H](CC(=O)NCC3CC3)O[C@H]1CO2	none
CNC(=O)C[C@@H]1CC[C@@H]2[C@@H](COc3ccc(NC(=O)c4ccccc4OC)cc3C(=O)N2C)O1	none
CC(C)CC#Cc1ccc2c(c1)O[C@H](CN(C)C(=O)Nc1ccccc1)[C@H](C)CN([C@H](C)CO)S2(=O)=O	none
C[C@H](CO)N1C[C@H](C)[C@H](CN(C)C(=O)Nc2ccc(C(F)(F)F)cc2)Oc2ccc(NC(=O)Nc3ccc(F)cc3)cc2CC1=O	none (no result: ERAP1 HTS inh, SIRT5 inh, CASP6 VEID inh)
C[C@@H]1CN([C@H](C)CO)C(=O)c2cc(NC(=O)CCC(F)(F)F)ccc2O[C@@H]1CN(C)C	none
CCCNC(=O)[C@@H]1[C@@H](CO)[C@@H]2Cn3c(ccc(-c4ccc(F)cc4)c3=O)[C@H]1N2CC	none
Cn1nnnc1SCC(=O)N(C1CCCCC1)C1CCS(=O)(=O)C1 (stereo not given)	FGF22 binding 43
O=C(COC(=O)/C=C/c1ccco1)NCc1ccco1	CASP6 VEID inh 60
Nc1cccc(Nc2ccccc2)c1	none
CN(C)S(=O)(=O)c1ccc(C(=O)OCc2ccc([N+](=O)[O-])cc2)cc1	FGF22 binding 44
CO[C@@H]1CN(C)C(=O)c2cc(NS(=O)(=O)c3cccc(Cl)c3)ccc2OC[C@H](C)NC[C@H]1C	none
O=[N+]([O-])c1ccc(C=NNC(=S)Nc2ccc(F)cc2)cc1	FGF22 binding 43.8 (no result: SIRT5 inh)
O=C(CCN1C(=O)c2ccccc2C1=O)NCc1ccco1	none
Fc1ccc(NC(=S)Nc2cccc3cnccc23)cc1	CASP6 VEID inh 35.8
C[C@@H]1CN([C@@H](C)CO)C(=O)c2cc(NC(=O)CCCCCC(=O)Nc3ccccc3N)ccc2O[C@H]1CN(C)Cc1ccccc1	SIRT5 inh 21
CCCCN1C(=O)C(CC(=O)NCC2CCCCC2)CC(C(=O)N(CC)CC)=C1C (stereo not given)	SIRT5 inh 17
COc1ccc(C(=O)Nc2cc(=O)[nH]c3ncnn23)cc1	SIRT5 inh 31
COCCn1nnnc1C(c1cccc(OC)c1OC)N1CCN(C(=O)c2ccco2)CC1 (stereo not given)	none (no result: SIRT5 inh)
O=C(c1cccc(F)c1)N1CC(=O)N2[C@H](C1)[C@@H](c1ccc(C3=CCCC3)cc1)[C@@H]2CO	none (no result: FGF22 binding)
CN(C)C(=O)C[C@@H]1CC[C@H]2[C@@H](COC[C@@H](O)CN2C(=O)c2ccncc2)O1	none (no result: ERAP1 HTS inh, SIRT5 inh, CASP6 VEID inh)
COc1cc(/C=N/Nc2ccc(C(=O)O)cc2)ccc1O	CASP6 VEID inh 39
CCOC(=O)C1(CCOc2ccccc2)CCN(Cc2ccc(-n3cccn3)cc2)CC1	FGF22 binding 44
COc1ccccc1-c1ccc2c(c1)O[C@@H](CN(C)S(=O)(=O)c1ccccc1)[C@H](C)CN([C@@H](C)CO)S2(=O)=O	SIRT5 inh 19.5
CCN(C(=O)CSc1nnc(-c2ccc(F)cc2)n1C)C1CCS(=O)(=O)C1 (stereo not given)	FGF22 binding 43 (no result: SIRT5 inh)
Cc1ccc(C(=O)NCC(c2ccco2)N2CCc3ccccc32)cc1 (stereo not given)	none
CN1CCC(=NNC(=O)c2cn(-c3ccccc3)nc2-c2ccccc2)CC1	FGF22 binding 43
Cc1ccc(NC(=O)CN(C)C(=O)c2ccc(S(=O)(=O)N(C)c3ccccc3)cc2)cc1	FGF22 binding 43
O=S(=O)(c1ccc(F)cc1)N1CCCCN2[C@@H](CO)[C@H](c3ccc(C#CC4CCCC4)cc3)[C@@H]2C1	SIRT5 inh 27.3
C[C@H](CO)N1C[C@H](C)[C@@H](CN(C)S(=O)(=O)c2ccc(F)cc2)Oc2ccc(NC(=O)CCN3CCOCC3)cc2C1=O	SIRT5 inh 15!
O=C(OCc1nnc(-c2ccccc2)o1)c1ccccc1	FGF22 binding 43
CCc1ccc(N2CC(C(=O)OCC(=O)NC3CC3)CC2=O)cc1 (stereo not given)	none (no result: SIRT5 inh, FGF22 binding)
Cc1ncc(CN2CCC(CO)(Cc3ccccc3)CC2)s1	SIRT5 inh 18 (no result: ERAP1 HTS inh)
CN(C(=O)CS(=O)(=O)Cc1ccccc1Cl)c1ccccc1	FGF22 binding 43
O=C(c1cccs1)C1CCCN(Cc2nc(Cc3ccccc3F)no2)C1 (stereo not given)	FGF22 binding 43
CCC1(C)COC(C)(CC(=O)NNC(=O)Nc2ccccc2)OC1 (stereo not given)	FGF22 binding 43.5
C[C@H]1CN([C@@H](C)CO)S(=O)(=O)c2ccc(-c3ccccc3)cc2O[C@H]1CN(C)C(=O)c1ccc2c(c1)OCO2	none
C[C@H](CO)N1C[C@H](C)[C@@H](CN(C)Cc2ccc(C(F)(F)F)cc2)Oc2ccc(NS(=O)(=O)c3ccc(Cl)cc3)cc2CC1=O	none
O=[N+]([O-])c1ccc(Sc2cccc[n+]2[O-])c2nonc12	CASP6 VEID inh 62
CC1(c2ccccc2)NC(=O)N(CC#N)C1=O (stereo not given)	none (no result: CASP6 VEID inh)
CS(=O)(=O)N1[C@@H]2c3ccc(-c4ccccc4F)c(=O)n3C[C@@H]2[C@@H](CO)[C@@H]1C(=O)NCC1CC1	none (no result: FGF22 binding)
C[C@@H]1CN([C@H](C)CO)C(=O)Cc2cc(NS(=O)(=O)c3ccccc3)ccc2O[C@@H]1CN(C)C(=O)Nc1ccccc1	none
C[C@@H]1CN([C@H](C)CO)C(=O)c2cc(NS(=O)(=O)c3ccc(F)cc3)ccc2O[C@@H](C)CCCCO[C@H]1CN(C)S(=O)(=O)c1ccc(Cl)cc1	none
COc1ccc(CCCc2n[nH]c(=S)o2)cc1C	FGF22 binding 43
Cc1ccc(S(=O)(=O)N(C)C[C@H]2Oc3c(NC(=O)C4CCOCC4)cccc3C(=O)N([C@H](C)CO)C[C@H]2C)cc1	none
CCC(C)(C)NC(=O)Cn1c(=O)oc2cc(S(=O)(=O)N3CC(C)CC(C)C3)ccc21 (stereo not given)	none
COCCNC(=O)/C(C#N)=C/c1cc(C)n(C2CCCCC2)c1C	SIRT5 inh 15.8
C[C@@H]1CN([C@H](C)CO)S(=O)(=O)c2ccc(C#Cc3ccccn3)cc2O[C@@H]1CN(C)Cc1cccc(F)c1	SIRT5 inh 27
CCc1nc(N=C(N)N)nc2ccccc12	FGF22 binding 43
CC1CC(C)CN(C(=O)COC(=O)CCC(=O)c2cccs2)C1 (stereo not given)	FGF22 binding 44 (no result: SIRT5 inh)
Cc1cccc(NC(=O)COc2ccc(/C=C\c3[nH]c(=O)[nH]c(=O)c3[N+](=O)[O-])cc2)c1	FGF22 binding 43.7
C[C@H]1CN([C@@H](C)CO)S(=O)(=O)c2ccc(-c3cncnc3)cc2O[C@H]1CN(C)Cc1ccccn1	SIRT5 inh -0.3
O=C(CSc1nnc(-c2ccccc2O)n1-c1ccccc1)Nc1cccc(C(=O)O)c1	FGF22 binding 43
CC(N=C1CC(C)(C)CC(=O)/C1=C(/O)CCCN1C(=O)c2ccccc2C1=O)C(=O)O (stereo not given)	FGF22 binding 43
COc1cccc(NC(=O)N2CC(=O)N3[C@H](CO)[C@@H](c4ccc(C#CCC5CCCC5)cc4)[C@H]3C2)c1	SIRT5 inh 22
Cc1ccc(S(=O)(=O)N(C)c2ccc(C)c([N+](=O)[O-])c2)cc1	FGF22 binding 43
Fc1ccc(/C=N/NC(=S)Nc2cccnc2)cc1	CASP6 VEID inh 48.2
O=C(C[C@@H]1C[C@@H]2c3cc(NC(=O)NC4CCCC4)ccc3O[C@@H]2[C@@H](CO)O1)NCc1cccnc1	none
